# According to PubChem BioAssay (NCATS):
# Where “and” joins values, the source holds several entries; their conditions need not be identical. Equal entries are not always repeated. Results filed as inconclusive are left out. A call without a number means that no potency is given here. Unmarked numbers belong to inactive results. Calls of active or inactive are those of the source. Calls follow the shape of the dose curve; as a rule, active = well fitted inhibition curve with a large enough effect; inconclusive = small, poorly fitted or top-dose-only effect; inactive = flat fitted curve, though single readings scatter.
# Key:
# [1] = qHTS profiling for inhibitors of Plasmodium falciparum proliferation (AID 504749); also: nearly all actives have a fitted effect of over 60% in size; settings: P. falciparum in erythrocytes, SYBR Green DNA, 72 h
# In short: (§1)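 SYBR Green fluorescence of parasite DNA, read after lysis and overnight dark incubation, measured growth over 72 h in erythrocyte culture at 0.3% parasitemia and 2.5% hematocrit. Data normalised to DMSO and 0.29 uM artemisinin, with plate-drift correction.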
# 3D7 = assay: as above; settings: P. falciparum in erythrocytes, SYBR Green DNA, 72 h; series mostly up to 28.7 µM
# In short: as §1
# 7G8 = assay: as above; settings: P. falciparum in erythrocytes, SYBR Green DNA, 72 h; series mostly up to 28.7 µM
# In short: as §1
# AA1029 = assay: as above; settings: P. falciparum in erythrocytes, SYBR Green DNA, 72 h; series mostly up to 28.7 µM
# In short: as §1
# AS120 = assay: as above; settings: P. falciparum in erythrocytes, SYBR Green DNA, 72 h; series mostly up to 28.7 µM
# In short: as §1
# ATS189 = assay: as above; settings: P. falciparum in erythrocytes, SYBR Green DNA, 72 h; series mostly up to 28.7 µM
# In short: as §1
# ATS95 = assay: as above; settings: P. falciparum in erythrocytes, SYBR Green DNA, 72 h; series mostly up to 28.7 µM
# In short: as §1
# C2A = assay: as above; settings: P. falciparum in erythrocytes, SYBR Green DNA, 72 h; series mostly up to 28.7 µM
# In short: as §1
# CP185 = assay: as above; settings: P. falciparum in erythrocytes, SYBR Green DNA, 72 h; series mostly up to 28.7 µM
# In short: as §1
# CP191 = assay: as above; settings: P. falciparum in erythrocytes, SYBR Green DNA, 72 h; series mostly up to 28.7 µM
# In short: as §1
# CP192 = assay: as above; settings: P. falciparum in erythrocytes, SYBR Green DNA, 72 h; series mostly up to 28.7 µM
# In short: as §1
# CP194 = assay: as above; settings: P. falciparum in erythrocytes, SYBR Green DNA, 72 h; series mostly up to 28.7 µM
# In short: as §1
# CP201 = assay: as above; settings: P. falciparum in erythrocytes, SYBR Green DNA, 72 h; series mostly up to 28.7 µM
# In short: as §1
# CP211 = assay: as above; settings: P. falciparum in erythrocytes, SYBR Green DNA, 72 h; series mostly up to 28.7 µM
# In short: as §1
# CP215 = assay: as above; settings: P. falciparum in erythrocytes, SYBR Green DNA, 72 h; series mostly up to 28.7 µM
# In short: as §1
# CP217 = assay: as above; settings: P. falciparum in erythrocytes, SYBR Green DNA, 72 h; series mostly up to 28.7 µM
# In short: as §1
# CP237 = assay: as above; settings: P. falciparum in erythrocytes, SYBR Green DNA, 72 h; series mostly up to 28.7 µM
# In short: as §1
# CP238 = assay: as above; settings: P. falciparum in erythrocytes, SYBR Green DNA, 72 h; series mostly up to 28.7 µM
# In short: as §1
# CP247 = assay: as above; settings: P. falciparum in erythrocytes, SYBR Green DNA, 72 h; series mostly up to 28.7 µM
# In short: as §1
# CP203 = assay: as above; settings: P. falciparum in erythrocytes, SYBR Green DNA, 72 h; series mostly up to 28.7 µM
# In short: as §1
# [2] = at 28.7 µM (top of the series), parasite line A
# [3] = at 28.7 µM (top of the series), parasite line B
# Potency is read from the fitted curve at half-maximal effect.
smiles,measurement,setting,value
O=C(O)[C@H](CC(=O)N1C[C@H]2CCCC[C@H]2C1)Cc1ccccc1,"activity, negative = inhibition",[1]; [2],9.74%
same,"activity, negative = inhibition",[1]; [3],2.21%
same,Potency,3D7,inactive
same,Potency,7G8,inactive
same,Potency,AA1029,inactive
same,Potency,AS120,inactive
same,Potency,ATS189,inactive
same,Potency,ATS95,inactive
same,Potency,C2A,inactive
same,Potency,CP185,inactive
same,Potency,CP191,inactive
same,Potency,CP192,inactive
same,Potency,CP194,inactive
same,Potency,CP201,inactive
same,Potency,CP211,inactive
same,Potency,CP215,inactive
same,Potency,CP217,inactive
same,Potency,CP237,inactive
same,Potency,CP238,inactive
same,Potency,CP247,inactive
[O-][n+]1ccccc1SSc1cccc[n+]1[O-],Potency,[1]; parasite line A,891 nM (active)
same,Potency,[1]; parasite line B,891 nM (active)
same,Potency,3D7,891 nM (active)
same,Potency,7G8,891 nM (active)
same,Potency,AA1029,891 nM (active)
same,Potency,AS120,891 nM (active)
same,Potency,ATS189,1120 nM (active)
same,Potency,ATS95,891 nM (active)
same,Potency,C2A,891 nM (active)
same,Potency,CP185,1120 nM (active)
same,Potency,CP191,1260 nM (active)
same,Potency,CP192,1350 nM (active)
same,Potency,CP194,1070 nM (active)
same,Potency,CP201,1900 nM (active)
same,Potency,CP203,1350 nM (active)
same,Potency,CP211,1070 nM (active)
same,Potency,CP215,1350 nM (active)
same,Potency,CP217,1260 nM (active)
same,Potency,CP237,891 nM (active)
same,Potency,CP238,1120 nM (active)
same,Potency,CP247,891 nM (active)
CCC1C(=O)OCC1Cc1cncn1C (stereo not given),"activity, negative = inhibition",[1]; [2],-3.99%
same,"activity, negative = inhibition",[1]; [3],-7.08%
same,Potency,3D7,inactive
same,Potency,7G8,inactive
same,Potency,AA1029,inactive
same,Potency,AS120,inactive
same,Potency,ATS189,inactive
same,Potency,ATS95,inactive
same,Potency,C2A,inactive
same,Potency,CP185,inactive
same,Potency,CP191,inactive
same,Potency,CP192,inactive
same,Potency,CP194,inactive
same,Potency,CP201,inactive
same,Potency,CP211,inactive
same,Potency,CP215,inactive
same,Potency,CP217,inactive
same,Potency,CP237,inactive
same,Potency,CP238,inactive
same,Potency,CP247,inactive
Cc1ccccc1CNc1ncnc2c1ncn2C1OC(CO)C(O)C1O (stereo not given),"activity, negative = inhibition",[1]; [2],17.8%
same,"activity, negative = inhibition",[1]; [3],-2%
same,Potency,3D7,inactive
same,Potency,7G8,inactive
same,Potency,AA1029,inactive
same,Potency,AS120,inactive
same,Potency,ATS189,inactive
same,Potency,ATS95,inactive
same,Potency,C2A,inactive
same,Potency,CP185,inactive
same,Potency,CP191,inactive
same,Potency,CP192,inactive
same,Potency,CP194,inactive
same,Potency,CP201,inactive
same,Potency,CP203,inactive
same,Potency,CP211,inactive
same,Potency,CP215,inactive
same,Potency,CP217,inactive
same,Potency,CP237,inactive
same,Potency,CP238,inactive
same,Potency,CP247,inactive
Cc1ccc(C(=O)c2ccc(CC(=O)O)n2C)cc1,"activity, negative = inhibition","[1]; at 12.8 µM (top of the series), parasite line A",-5.58%
same,"activity, negative = inhibition","[1]; at 12.8 µM (top of the series), parasite line B",10.6%
same,Potency,3D7,inactive
same,Potency,7G8,inactive
same,Potency,AA1029,inactive
same,Potency,AS120,inactive
same,Potency,ATS189,inactive
same,Potency,ATS95,inactive
same,Potency,C2A,inactive
same,Potency,CP185,inactive
same,Potency,CP191,inactive
same,Potency,CP192,inactive
same,Potency,CP194,inactive
same,Potency,CP201,inactive
same,Potency,CP203,inactive
same,Potency,CP211,inactive
same,Potency,CP215,inactive
same,Potency,CP217,inactive
same,Potency,CP237,inactive
same,Potency,CP238,inactive
same,Potency,CP247,inactive
O=C(O)/C=C/C(O)c1ccc(Cl)cc1 (stereo not given),"activity, negative = inhibition",[1]; [2],0.108%
same,"activity, negative = inhibition",[1]; [3],10.3%
same,Potency,3D7,inactive
same,Potency,7G8,inactive
same,Potency,AA1029,inactive
same,Potency,AS120,inactive
same,Potency,ATS189,inactive
same,Potency,ATS95,inactive
same,Potency,C2A,inactive
same,Potency,CP185,inactive
same,Potency,CP191,inactive
same,Potency,CP192,inactive
same,Potency,CP194,inactive
same,Potency,CP201,inactive
same,Potency,CP211,inactive
same,Potency,CP215,inactive
same,Potency,CP217,inactive
same,Potency,CP237,inactive
same,Potency,CP238,inactive
same,Potency,CP247,inactive
Cc1[nH]cnc1CN1CCc2c(c3ccccc3n2C)C1=O,"activity, negative = inhibition",[1]; [2],12%
same,"activity, negative = inhibition",[1]; [3],7.41%
same,Potency,3D7,inactive
same,Potency,7G8,inactive
same,Potency,AA1029,inactive
same,Potency,AS120,inactive
same,Potency,ATS189,inactive
same,Potency,ATS95,inactive
same,Potency,C2A,inactive
same,Potency,CP185,inactive
same,Potency,CP191,inactive
same,Potency,CP192,inactive
same,Potency,CP194,inactive
same,Potency,CP201,inactive
same,Potency,CP203,inactive
same,Potency,CP211,inactive
same,Potency,CP215,inactive
same,Potency,CP217,inactive
same,Potency,CP237,inactive
same,Potency,CP238,inactive
same,Potency,CP247,inactive
C=C(Nc1ccc(OCC)cc1)Nc1ccc(OCC)cc1,"activity, negative = inhibition",[1]; [2],1.26% and 13.3%
same,"activity, negative = inhibition",[1]; [3],-29.4% and 7.39%
same,Potency,3D7,inactive
same,Potency,7G8,inactive
same,Potency,AA1029,inactive
same,Potency,AS120,inactive
same,Potency,ATS189,inactive
same,Potency,ATS95,inactive
same,Potency,C2A,inactive
same,Potency,CP185,inactive
same,Potency,CP191,inactive
same,Potency,CP192,inactive
same,Potency,CP194,inactive
same,Potency,CP201,inactive
same,Potency,CP203,inactive
same,Potency,CP211,inactive
same,Potency,CP215,inactive
same,Potency,CP217,inactive
same,Potency,CP237,inactive
same,Potency,CP238,inactive
same,Potency,CP247,inactive
CCOC(=O)c1ccccc1O,"activity, negative = inhibition",[1]; [2],4.06%
same,"activity, negative = inhibition",[1]; [3],15.6%
same,Potency,3D7,inactive
same,Potency,7G8,inactive
same,Potency,AA1029,inactive
same,Potency,AS120,inactive
same,Potency,ATS189,inactive
same,Potency,ATS95,inactive
same,Potency,C2A,inactive
same,Potency,CP185,inactive
same,Potency,CP191,inactive
same,Potency,CP192,inactive
same,Potency,CP194,inactive
same,Potency,CP201,inactive
same,Potency,CP211,inactive
same,Potency,CP215,inactive
same,Potency,CP217,inactive
same,Potency,CP237,inactive
same,Potency,CP238,inactive
same,Potency,CP247,inactive
CCCCCCCCCCCC(=O)[O][Sn]([CH2]CCC)([CH2]CCC)[O]C(=O)CCCCCCCCCCC,"activity, negative = inhibition",[1]; [2],-9.86%
same,"activity, negative = inhibition",[1]; [3],-5.91%
same,Potency,3D7,inactive
same,Potency,7G8,inactive
same,Potency,AA1029,inactive
same,Potency,AS120,inactive
same,Potency,ATS189,inactive
same,Potency,ATS95,inactive
same,Potency,C2A,inactive
same,Potency,CP185,inactive
same,Potency,CP191,inactive
same,Potency,CP192,inactive
same,Potency,CP194,inactive
same,Potency,CP201,inactive
same,Potency,CP211,inactive
same,Potency,CP215,inactive
same,Potency,CP217,inactive
same,Potency,CP237,10000 nM (active)
same,Potency,CP238,inactive
same,Potency,CP247,inactive
O=C(OCc1ccccc1)c1ccccc1,"activity, negative = inhibition",[1]; [2],-9.71%
same,"activity, negative = inhibition",[1]; [3],-8.05%
same,Potency,3D7,inactive
same,Potency,7G8,inactive
same,Potency,AA1029,inactive
same,Potency,AS120,inactive
same,Potency,ATS189,inactive
same,Potency,ATS95,inactive
same,Potency,C2A,inactive
same,Potency,CP185,inactive
same,Potency,CP191,inactive
same,Potency,CP192,inactive
same,Potency,CP194,inactive
same,Potency,CP201,inactive
same,Potency,CP203,inactive
same,Potency,CP211,inactive
same,Potency,CP215,inactive
same,Potency,CP217,inactive
same,Potency,CP238,inactive
same,Potency,CP247,inactive
N=c1ccn2c(n1)O[C@H]1[C@H](O)[C@@H](CO)O[C@H]12,"activity, negative = inhibition",[1]; [2],4.44%
same,"activity, negative = inhibition",[1]; [3],4.16%
same,Potency,3D7,inactive
same,Potency,7G8,inactive
same,Potency,AA1029,inactive
same,Potency,AS120,inactive
same,Potency,ATS189,inactive
same,Potency,ATS95,inactive
same,Potency,C2A,inactive
same,Potency,CP185,inactive
same,Potency,CP191,inactive
same,Potency,CP192,inactive
same,Potency,CP194,inactive
same,Potency,CP201,inactive
same,Potency,CP211,inactive
same,Potency,CP215,inactive
same,Potency,CP217,inactive
same,Potency,CP237,inactive
same,Potency,CP238,inactive
same,Potency,CP247,inactive
